This is part of a sample that, as a whole, favours compounds with a hit. Of some 83,000 tested, about 20% had one in any assay.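 96-well plates, one dose, 48 hours. Percent growth reported; active if below 10.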 A number with no mark means an inactive call. The source made the active and inactive calls.

The first experiment deals with SW-620 colon. The experiment in a line: NCI-60 one-dose screen, 48 h (100 = growth as untreated, 0 = no growth, -100 = all killed). The settings on record: 10 µM unless noted.
As to `Cn1cc(C2=C(c3cn(C4CCN(Cc5ccccn5)CC4)c4ccccc34)C(=O)NC2=O)c2ccccc21`, the growth was 47.8%. As for `O=C1OCCC1Br` (stereo unspecified), the growth is 103%. Same read-out and setting: with `CC(CO)NC1CCCCC1` (stereo unspecified) the figure was 105%; with `CC[C@H](C)[C@H](NC(=O)C12CC(NC(C)=O)(C1)C2)C(=O)N(C)[C@H](C[C@@H](OC(C)=O)c1nc(C(=O)N[C@@H](Cc2ccccc2)C[C@H](C)C(=O)OC)cs1)C(C)C`, 23.7%; with `CC[C@H](C)[C@H](NC(=O)NC(C)(C)C)C(=O)N(C)[C@H](C[C@@H](OC(C)=O)c1nc(C(=O)N[C@@H](Cc2ccccc2)C[C@H](C)C(=O)OC)cs1)C(C)C`, 20.5%. Still for that read-out and setting: with `ClCCN(CCCl)Cc1ccc(Nc2ccnc3cc(Cl)ccc23)cc1` the figure was 34.3%. Same read-out and setting: with `O=C(N/N=C\c1ccc(N(CCCl)CCCl)cc1)c1cccc([N+](=O)[O-])c1` the figure was 100%; with `O=[N+]([O-])c1c(Br)sc(Br)c1[N+](=O)[O-]`, -77% (active); with `CC12CC(=O)C3(SC#N)C(CCC4=CC(=O)CCC43C)C1CCC2=O` (stereo unspecified), 40.6%. As for `CCn1c2ccccc2c2cc(C(=O)c3ccc(C)c4ccccc34)ccc21`, the growth is 11.8%. For `COc1ccc([As]=[As]c2ccc(OC)c(NCS(=O)(=O)O)c2)cc1NCS(=O)(=O)O` (stereo unspecified), the growth was -1.05% (active). Consider `NC1CC2CCCCC2CC1(O)c1ccccc1` (stereo unspecified), for which the growth was 101%.

Turning to `N/C(=N/N=C/c1ccncc1)N[N+](=O)[O-]`, the growth was 106%. Same read-out and setting: with `CCOP(=O)(Nc1ccc2c(c1)/C(=N/NC(N)=S)c1ccccc1-2)OCC` the figure was 115%.

Take `O=C(N/N=C\c1ccc(N(CCCl)CCCl)cc1Cl)c1cccnc1`: the growth was 79.2%. In the case of `COC(=O)CCc1c[nH]c2ccc(N(CCCl)CCCl)cc12`, the growth is 47.5%. Still for that read-out and setting: with `COc1cc(C=Nc2cccc(C(=O)O)c2)ccc1N(CCCl)CCCl` the figure was 90.4%; with `CCCCNC(c1ccc(Cl)cc1)C(O)c1ccc(Cl)cc1` (stereo unspecified), 2.85% (active); with `CC1(C)[C@H](O)[C@H](F)C[C@@]2(C)Oc3ccc(C(=O)Nc4ccc5c(c4)NC(=O)C54CCN(CCCCC#N)CC4)cc3C[C@H]12`, 0.683% (active). For `COC(=O)[C@@H](C)C[C@H](Cc1ccccc1)NC(=O)c1csc([C@@H](C[C@H](C(C)C)N(C)C(=O)[C@@H](NC(=O)[C@H]2CCCCN2C)C(C)C)OC(C)=O)n1`, the growth was 22.9%. The same measure, in the same setting: in the case of `N#CCCNc1ccccc1` it was 103%; in that of `CCCCCC1(CCBr)C(=O)NC(=O)NC1=O`, 101%. Still for that read-out and setting: with `CC[C@H](C)[C@H](NC(=O)[C@H]1CCCCN1C)C(=O)N(C)[C@H](CCc1nc(C(=O)N[C@@H](Cc2ccccc2)C[C@H](C)C(=O)OC)cs1)C(C)C` the figure was 28%; with `COC(=O)[C@@H](C)C[C@H](Cc1ccccc1)NC(=O)c1csc([C@@H](C[C@H](C(C)C)N(C)C(=O)[C@@H](NC(=O)[C@H]2CCCCN2C)C(C(F)(F)F)C(F)(F)F)OC(C)=O)n1`, 23.1%. On the same count and under the same terms, with `NC(CCl)CCl` the figure was 102%; with `[Cl][Hg][n]1c(-c2ccco2)nc2ccccc21`, 80.9%; with `Cc1cc(N(CCCl)CCCl)ccc1C=Nc1ccccc1-c1ccccc1`, 67%.

Consider `CCC1CN1CCCCN1CC1CC` (stereo unspecified), for which the growth was 105%. Still for that read-out and setting: in the case of `COC(=O)[C@@H](C)C[C@H](Cc1ccccc1)NC(=O)c1csc([C@@H](C[C@H](C(C)C)N(C)C(=O)[C@@H](NC(=O)C23CC(NC(C)=O)(C2)C3)C2CC2)OC(C)=O)n1` it was 41.3%. On the same count and under the same terms, with `O=[N+]([O-])CC(O)C(Cl)(Cl)Cl` (stereo unspecified) the figure was 95.8%; with `O=[N+]([O-])c1ccc(OP(=O)(CCl)N(CCCl)CCCl)cc1` (stereo unspecified), 102%; with `CCOc1ccc(/C=C/[N+](=O)[O-])cc1`, 66.6%. Same read-out and setting: in the case of `CN(C)CCCOc1ccc2c(c1)c(C(=O)C(=O)NCCO)cn2Cc1ccccc1` it was 105%. With `O=C(CC1(O)C(=O)Nc2ccc(Cl)cc21)c1ccc(C(=O)NCC2CCC3(CC2)OOC2(CCCCC2)OO3)cc1` (stereo unspecified), the growth was -49% (active).

In a further experiment the test system is MCF7 breast. The description is as above. To be noted: 10 µM unless noted.
Regarding `Cn1cc(C2=C(c3cn(C4CCN(Cc5ccccn5)CC4)c4ccccc34)C(=O)NC2=O)c2ccccc21`, the growth was 76.1%. Still for that read-out and setting: in the case of `O=C1OCCC1Br` (stereo unspecified) it was 101%; in that of `CC(CO)NC1CCCCC1` (stereo unspecified), 109%. In the case of `CC[C@H](C)[C@H](NC(=O)C12CC(NC(C)=O)(C1)C2)C(=O)N(C)[C@H](C[C@@H](OC(C)=O)c1nc(C(=O)N[C@@H](Cc2ccccc2)C[C@H](C)C(=O)OC)cs1)C(C)C`, the growth is 15.7%. On the same count and under the same terms, with `CC[C@H](C)[C@H](NC(=O)NC(C)(C)C)C(=O)N(C)[C@H](C[C@@H](OC(C)=O)c1nc(C(=O)N[C@@H](Cc2ccccc2)C[C@H](C)C(=O)OC)cs1)C(C)C` the figure was 13.1%; with `ClCCN(CCCl)Cc1ccc(Nc2ccnc3cc(Cl)ccc23)cc1`, 18%; with `O=C(N/N=C\c1ccc(N(CCCl)CCCl)cc1)c1cccc([N+](=O)[O-])c1`, 79.9%. The same measure, in the same setting: in the case of `O=[N+]([O-])c1c(Br)sc(Br)c1[N+](=O)[O-]` it was 23.3%; in that of `CC12CC(=O)C3(SC#N)C(CCC4=CC(=O)CCC43C)C1CCC2=O` (stereo unspecified), 57.7%.

As for `CCn1c2ccccc2c2cc(C(=O)c3ccc(C)c4ccccc34)ccc21`, the growth was 14.4%.

With `COc1ccc([As]=[As]c2ccc(OC)c(NCS(=O)(=O)O)c2)cc1NCS(=O)(=O)O` (stereo unspecified), the growth is -67.5% (active). Still for that read-out and setting: with `NC1CC2CCCCC2CC1(O)c1ccccc1` (stereo unspecified) the figure was 96.1%; with `N/C(=N/N=C/c1ccncc1)N[N+](=O)[O-]`, 99.1%; with `O=C1CCC2(O)[C@@H]3Cc4ccc(O)c5c4[C@]2(CCN3Cc2ccoc2)C1O5` (stereo partly specified), 97.5%. The same measure, in the same setting: with `CCOP(=O)(Nc1ccc2c(c1)/C(=N/NC(N)=S)c1ccccc1-2)OCC` the figure was 69.6%.

In the case of `O=C(N/N=C\c1ccc(N(CCCl)CCCl)cc1Cl)c1cccnc1`, the growth was 34.4%. On the same count and under the same terms, with `COC(=O)CCc1c[nH]c2ccc(N(CCCl)CCCl)cc12` the figure was 30.9%; with `COc1cc(C=Nc2cccc(C(=O)O)c2)ccc1N(CCCl)CCCl`, 95.2%. On the same count and under the same terms, in the case of `C/C(CC(C)(C)N1CC1)=N\NC(=O)Nc1cccc2ccccc12` it was 24.9%; in that of `CCCCNC(c1ccc(Cl)cc1)C(O)c1ccc(Cl)cc1` (stereo unspecified), 3.13% (active). As for `O=C(O)CNC(=O)C(Cl)(Cl)Cl`, the growth was 91.1%. For the molecule `CC1(C)[C@H](O)[C@H](F)C[C@@]2(C)Oc3ccc(C(=O)Nc4ccc5c(c4)NC(=O)C54CCN(CCCCC#N)CC4)cc3C[C@H]12`, the growth was 27.6%.

Regarding `COC(=O)[C@@H](C)C[C@H](Cc1ccccc1)NC(=O)c1csc([C@@H](C[C@H](C(C)C)N(C)C(=O)[C@@H](NC(=O)[C@H]2CCCCN2C)C(C)C)OC(C)=O)n1`, the growth was 19.6%.

Turning to `N#CCCNc1ccccc1`, the growth was 103%. As to `CCCCCC1(CCBr)C(=O)NC(=O)NC1=O`, the growth is 97.5%.

On to `CC[C@H](C)[C@H](NC(=O)[C@H]1CCCCN1C)C(=O)N(C)[C@H](CCc1nc(C(=O)N[C@@H](Cc2ccccc2)C[C@H](C)C(=O)OC)cs1)C(C)C`, for which the growth is 20.5%. Same read-out and setting: with `COC(=O)[C@@H](C)C[C@H](Cc1ccccc1)NC(=O)c1csc([C@@H](C[C@H](C(C)C)N(C)C(=O)[C@@H](NC(=O)[C@H]2CCCCN2C)C(C(F)(F)F)C(F)(F)F)OC(C)=O)n1` the figure was 12.2%; with `NC(CCl)CCl`, 96.5%. Still for that read-out and setting: in the case of `[Cl][Hg][n]1c(-c2ccco2)nc2ccccc21` it was 74.9%; in that of `Cc1cc(N(CCCl)CCCl)ccc1C=Nc1ccccc1-c1ccccc1`, 39.1%; in that of `CCC1CN1CCCCN1CC1CC` (stereo unspecified), 99.8%.

As to `COC(=O)[C@@H](C)C[C@H](Cc1ccccc1)NC(=O)c1csc([C@@H](C[C@H](C(C)C)N(C)C(=O)[C@@H](NC(=O)C23CC(NC(C)=O)(C2)C3)C2CC2)OC(C)=O)n1`, the growth was 18.9%. The same measure, in the same setting: in the case of `O=[N+]([O-])CC(O)C(Cl)(Cl)Cl` (stereo unspecified) it was 95.5%; in that of `O=[N+]([O-])c1ccc(OP(=O)(CCl)N(CCCl)CCCl)cc1` (stereo unspecified), 92.5%. `CCOc1ccc(/C=C/[N+](=O)[O-])cc1`: the growth is 28.5%. For `CN(C)CCCOc1ccc2c(c1)c(C(=O)C(=O)NCCO)cn2Cc1ccccc1`, the growth is 91.5%. On to `O=C(CC1(O)C(=O)Nc2ccc(Cl)cc21)c1ccc(C(=O)NCC2CCC3(CC2)OOC2(CCCCC2)OO3)cc1` (stereo unspecified), for which the growth was 37.4%.

The values are drawn from PubChem BioAssay (NCI).
